Compounds with a hit are over-represented: about 2.4% of the library has one in this group of screens.
PKM2 act: increases activity of human pyruvate kinase M2; P14618; purified PKM2, Kinase-Glo ATP luminescence, activation; response scale: 0% is enzyme alone, no compound; Potency, µM (highest dose often 57.5 µM), for the others: at the top dose activation, usual class: activators; 260,000 tested, 0.34% active; further: on the % scale 0 is the no-effect control and ±100 the full control effect; nearly all actives have a fitted effect of over 55% in size
Target sequence (P14618 whole entry, looked up): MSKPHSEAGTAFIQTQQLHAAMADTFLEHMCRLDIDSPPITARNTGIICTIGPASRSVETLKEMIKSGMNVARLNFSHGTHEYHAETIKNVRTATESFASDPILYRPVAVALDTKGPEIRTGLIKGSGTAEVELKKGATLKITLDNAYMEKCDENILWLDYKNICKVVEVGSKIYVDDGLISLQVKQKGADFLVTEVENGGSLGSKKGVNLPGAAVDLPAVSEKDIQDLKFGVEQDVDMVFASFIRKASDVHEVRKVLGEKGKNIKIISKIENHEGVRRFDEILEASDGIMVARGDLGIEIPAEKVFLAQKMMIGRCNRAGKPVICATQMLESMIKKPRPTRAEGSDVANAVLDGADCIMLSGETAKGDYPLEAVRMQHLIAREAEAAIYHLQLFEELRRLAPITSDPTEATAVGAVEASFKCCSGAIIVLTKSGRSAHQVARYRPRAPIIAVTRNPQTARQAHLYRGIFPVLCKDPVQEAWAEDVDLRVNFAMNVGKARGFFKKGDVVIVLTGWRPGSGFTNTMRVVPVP
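hPK-M2, >95% pure; 0.1 mM ADP / 0.5 mM PEP final; imidazole pH7.2 buffer w/ 7 mM MgCl2, 50 mM KCl; 1 h RT; Kinase-Glo lum. Intermediate enzyme activity for dual inhibitor/activator qHTS.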
PGK inhibitor: inhibitors of T. brucei phosphoglycerate kinase; Potency, µM (titrated, usually from 57.5 µM), for the others: at the top dose activity change, negative = inhibition, most hits filed as inhibitors; 380,000 tested, 0.043% active; PGK/GAPDH coupled, Kinase-Glo luminescence, 60 min; P07378; AID 602233; further: on the % scale 0 is the no-effect control and ±100 the full control effect; nearly all actives have a fitted effect of over 60% in size
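Recombinant glycosomal PGK reaction used 1,3-bisphosphoglycerate generated in-well by GAPDH (100nM final) in 100mM TEA pH 7.6, 5mM MgCl2, 0.01% Tween-20. After 60 minutes at room temperature, ATP was read by Kinase-Glo Plus luminescence end-point.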
ELG1 repair inh: ELG1-dependent DNA repair inhibition. HEK293T ELG1-luciferase reporter, luminescence, 16 h; DNA damage induced by 5-fluorouridine. Potency, µM (highest dose often 46.1 µM), for inactives: at the highest dose activity change, negative = inhibition, usual class: inhibitors. 330,000 tested, 2.3% active. AID 504467; further: on the % scale 0 is the no-effect control and ±100 the full control effect; nearly all actives have a fitted effect of over 55% in size
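Quantitative HTS, concentration-response format. 2,000 cells/well co-treated with 5-fluorouridine and compound, 16 hr in 5% CO2 at 37 °C; ONE-Glo luminescence read after 30 min.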
Rango complex inh: Rango-importin beta binding inhibition. Q14974. Rango CFP/YFP FRET sensor + importin beta, 45 min. Potency, µM (doses to about 92.2 µM), for the others: at the highest dose inhibition of complex formation. 340,000 tested, 0.031% active; calls by dose curve;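 further: 0% = DMSO wells and 100% = buffer wells lacking importin beta; nearly all actives have a fitted effect of over 15% in size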
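FRET biosensor (snurportin 1 IBB flanked by EYFP and cerulean), 50 nM, with compound 5 min, then 0.125 microM importin beta in PBS, 1 mM DTT, 0.02% Tween-20, 0.1% BSA. CFP/YFP ratio read after 45 min at room temperature; pre-read flags interference.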
Rango dissoc inh: prevents RanGTP from dissociating the Rango-importin beta complex; O95149+P62826; Biochemical FRET Rango-importin beta, RanGTP-induced dissociation; Potency, µM (series often up to 46.1 µM), without a hit: at the highest dose activity change, negative = inhibition; 340,000 tested, 0.071% active; AID 540253; calls by dose curve; further: % of control where 0% means no effect; nearly all actives have a fitted effect of over 45% in size
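Two FRET readings bracket the reaction: one 5 min after compound meets Rango–importin beta, another 45 min after RanGTP-RCC1 (0.6 uM Ran, 0.2 uM RCC1, 2 mM GTP) is added. Only the second defines inhibition.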
Tb PFK block: T. brucei PFK enzyme inhibition; T. brucei PFK, ADP-Glo luminescence; 330,000 tested, 0.17% active; Potency, µM (titrated, usually from 57.5 µM), without a hit: at the top dose activity, negative = inhibition, most hits filed as inhibitors; AID 485367;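 further: 0% = uninhibited 1x PFK enzyme wells and -100% = no-enzyme wells; nearly all actives have a fitted effect of over 60% in size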
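Compounds were pin-transferred as a titration series up to 57 uM into substrate buffer (0.5 mM F6P, 0.1 mM ATP, pH 8.0), then 1.25 nM PFK was added and reactions ran 45 min before ADP-Glo detection.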
Active calls of the source: *; i = inactive; ? = inconclusive; . = not tested or not shown; [ ] = remark or other dose. Unless noted, the call rests on the fitted dose curve; in most records, active means well fitted curve in the direction sought with a large enough effect; inconclusive means small, poorly fitted or top-dose-only effect, or another doubt; inactive means no such curve, though single readings can be large; an effect the other way counts as inactive or inconclusive. Potency means the concentration at half of the fitted maximal effect.

SMILES	PKM2 act	PGK inhibitor	ELG1 repair inh	Rango complex inh	Rango dissoc inh	Tb PFK block
COc1ccc(OC)c(CCNC(=O)CS(=O)(=O)Cc2nc(-c3ccccc3Cl)oc2C)c1	0%	0%	21µM*	-1%	-14%	-1%
CCCCc1ccc(NS(=O)(=O)c2ccc(N3CCCCS3(=O)=O)cc2)cc1	.	-3%	.	.	.	.
CC(=O)Nc1ccc(S(=O)(=O)Oc2cccc(N3C(=O)C4CC=CCC4C3=O)c2)cc1 (stereo not given)	-4%	-5%	23µM*	?	-5%	-1%
CC(=O)N1CCN(c2ccc(NC(=O)c3ccc([N+](=O)[O-])o3)cc2Cl)CC1	8%	-10%	18µM*	-7%	10%	2%
CN1CCN(c2ccccc2NC(=O)c2ccc([N+](=O)[O-])o2)CC1	-3%	-5%	9.2µM*	1%	14%	1%
O=C(CSc1nnc(-c2ccccc2)n1Cc1ccco1)NCc1ccc2c(c1)OCO2	-4%	12%	16µM*	-1%	-2%	-9%
Cc1nn(Cc2cccc(C(=O)Nc3ccn(Cc4c(F)c(F)cc(F)c4F)n3)c2)c(C)c1[N+](=O)[O-]	5%	-10%	21µM*	?	5%	-1%
COCCn1c(-c2cccs2)csc1=Nc1cccnc1	-4%	i	?	1%	22%	-2%
COC(=O)C1=C(C(=O)OC)[C@@H]2N(Cc3ccccc3)c3ccccc3[C@@]23C[C@@H](C(=O)OC)N(S(=O)(=O)c2ccc([N+](=O)[O-])cc2)C3=N1	-13%[11.5 µM]	.	.	.	.	.
COc1ccccc1N1CCN(C(=O)CCNC(=O)c2ccco2)CC1	.	2%	?	3%	0%	0%
Cc1ccc(N2CCN(C3=NC(=O)/C(=C\c4cn[nH]c4-c4ccccc4)S3)CC2)cc1	5%	-6%	1.6µM*	-1%	3%	-2%
CC(C)Cn1c(N)c(C(=O)COC(=O)c2ccccc2Cl)c(=O)n(C)c1=O	8%	-4%	?	-2%	-2%	1%
CCc1nc(NCc2ccccn2)c2oc3ccccc3c2n1	-3%	-5%	18µM*	1%	7%	-2%
CN(C)c1ccc(/C=N/NC(=O)CN(c2ccccc2Cl)S(C)(=O)=O)cc1Br	-7%	-2%	10µM*	-3%	1%	-7%
COc1ccc(CCC(=O)OCC(=O)Nc2ccc(OC)c(OC)c2)cc1OC	.	3%	13%	2%	24%	3%
Cc1cccc(Nc2nc(N)nc(CCl)n2)c1C	5%	-8%	9.2µM*	1%	1%	-6%
C[C@@H]1CN([C@@H](C)CO)C(=O)c2cc(NC(=O)Nc3ccccc3)ccc2O[C@H]1CN(C)C(=O)Nc1cccc2ccccc12	.	-6%	15µM*	-1%	1%	5%
CCc1cccc(NC(=O)CN2C(=O)COc3ccc(S(=O)(=O)N4CCC(C)CC4)cc32)c1	.	-4%	.	.	.	.
COC(=O)c1cc(OC)c(OC)cc1NC(=O)c1ccco1	-4%	0%	23µM*	7%	9%	2%
N#Cc1c(NC(=O)CSc2nc(-c3ccccc3)cc(C(F)(F)F)n2)sc2c1CCC2	0%	i	7.3µM*	1%	0%	7%
CC(=O)Oc1ccc(N(C(C)=O)S(=O)(=O)c2ccc(C)cc2)c2ccccc12	.	-2%	.	4%	5%	.
O=C(Cn1nc2ccccc2n1)N/N=C/c1cc([N+](=O)[O-])ccc1O	-30%	-1%	6.5µM*	0%	-6%	?
COc1ccccc1N(C)S(=O)(=O)c1ccc(C(=O)Nc2cc(F)ccc2C)cc1	.	-5%	18µM*	5%	1%	-1%
CN(c1ccccc1)S(=O)(=O)c1cccc(NC(=O)c2nn(C)c(=O)c3ccccc23)c1	.	-7%	18µM*	3%	13%	2%
CCOc1cc(NC(=S)Nc2ccc(Cl)cc2)c(OCC)cc1NC(C)=O	-1%	2%	7.3µM*	3%	-16%	-6%
SMILES	PKM2 act	PGK inhibitor	ELG1 repair inh	Rango complex inh	Rango dissoc inh	Tb PFK block
Cc1ccc(Cl)cc1NC(=O)Cn1c(=O)n(Cc2ccccc2)c(=O)c2oc3ccccc3c21	.	-2%	.	.	.	.
COc1ccc(/C=C2\CCCc3c2nc2ccccc2c3C(=O)OCC(=O)c2c(N)n(C)c(=O)n(C)c2=O)cc1	0%	.	3.3µM*	.	.	0%
COc1ccc(CCn2c(SCC(=O)Nc3cc(C)on3)nc3ccsc3c2=O)cc1OC	6%	-9%	10µM*	6%	2%	-2%
CC(=O)N1CCOc2ccc(S(=O)(=O)NCC3CCC(C(=O)Nc4ccc(C)cn4)CC3)cc21 (stereo not given)	.	-3%	5.2µM*	0%	2%	0%
COc1ccc(Cc2noc(-c3ccc(OC)c(OC)c3)n2)cc1OC	1%	.	21µM*	6%	-15%	1%
CCOc1ccc(Cl)cc1S(=O)(=O)N1CCC(C(=O)NCC2CCCO2)CC1 (stereo not given)	5%	-5%	4%	1%	-1%	1%
O=C(NCCc1ccc(Cl)cc1)c1nnc(Cc2ccc(F)cc2)o1	.	-14%	.	.	.	.
Cc1cc(NC(=O)CSc2nccn2-c2cccc(Cl)c2)no1	-7%	-9%	0%	-2%	2%	1%
O=C(N/N=C(\Cc1ncc[nH]1)c1ccccc1)c1ccccc1	10%	.	?	.	.	-1%
CCCCC(=O)Nc1sc2c(c1-c1nc3ccccc3s1)CCN(C(C)=O)C2	10%	.	18µM*	.	.	1%
CCSc1ccc2nnc(-c3cccc(F)c3)n2n1	-1%	-7%	21µM*	-6%	1%	2%
CCOC(=O)N1CCN(C(=O)c2ccc3c(=O)n(Cc4ccc(Cl)cc4)c(=S)[nH]c3c2)CC1	0%	-6%	8.2µM*	0%	3%	-3%
CCCCOC(=O)c1ccc(Nc2nc3ccc(C(=O)c4ccccc4)cc3n3cnnc23)cc1	.	i	.	.	.	.
COc1ccc(-c2cc(C(F)(F)F)nc(SCC(=O)Nc3sc4c(c3C#N)CCC4)n2)cc1	0%	7%	?	4%	3%	0%
COC(=O)c1ccc(N2C(=O)Cc3cc(OC)c(OC)cc3C2c2ccc(F)cc2)cc1 (stereo not given)	.	i	.	.	.	.
COc1ccc(CCNC(=O)C2CCCN2C(=O)Nc2ccc(F)cc2)cc1OC (stereo not given)	-2%	-1%	-6%	0%	-8%	2%
O=C(CCl)Nc1cccc(-c2cnc3ccccc3n2)c1	-1%	-9%	9.2µM*	-3%	-1%	4%
